Laboratory results published in PubChem BioAssay (EPA / NIEHS).
Activity calls are given as the source filed them. The calls were made as follows: active = hit-call score of the fitted dose curve at least 0.9, where 1 is the maximum; inactive = score below 0.9.

Assays:
[1] = target: Transcription factor E2F1 (Homo sapiens) (UniProt Q01094); test: ATG_E2F_CIS: Attagene CIS-FACTORIAL HepG2 Assay for human E2F Transcription Factor 1 (AID 2282935); conditions: HepG2 Attagene cis-reporter, E2F reporter RNA transcripts; actives raise or lower the signal
In short: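 Gain or loss of reporter transcript, fitted against DMSO, reflects E2F1-driven transcription. Transiently transfected HepG2 dosed 24 h before RNA isolation. Quantified by fluorescent RT-PCR products separated by capillary electrophoresis.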

[2] = ATG_E_Box_CIS: Attagene CIS-FACTORIAL HepG2 Assay for human Enhancer Box (E-box) (AID 2282936); conditions: HepG2 E-box cis-reporter transcription, actives raise or lower the signal
In short: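 E-box-driven reporter transcripts measured in transiently transfected HepG2 after 24 h exposure: RNA reverse-transcribed, PCR-amplified, fluorescently labelled, digested and resolved by capillary electrophoresis. Gain or loss relative to DMSO.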

[3] = ATG_M_61_CIS: Attagene CIS-FACTORIAL HepG2 Assay for M61 Transcription Factor (Internal Marker) (AID 2282937); conditions: HepG2 Attagene CIS-FACTORIAL M61 internal marker reporter; actives raise or lower the signal
In short: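 HepG2 cells transiently transfected with cis-element-driven multiple reporter transcription units, dosed for 24 h. Reporter mRNA measured by RT-PCR, 6-FAM primer-extension labelling, HpaI digestion and capillary electrophoresis; bidirectional fit versus DMSO baseline.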

[4] = ATG_EGR_CIS: Attagene CIS-FACTORIAL HepG2 Assay for human Early Growth Response 1 (EGR1) (AID 2282938); conditions: HepG2 Attagene CIS-FACTORIAL EGR reporter mRNA; actives raise or lower the signal
In short: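 HepG2 cells transiently transfected with cis-promoter-driven multiplexed reporter transcription units; reporter mRNA measured 24 h after compound dosing by RT-PCR, 6-FAM primer extension, HpaI digestion and capillary electrophoresis. Bidirectional fit versus DMSO baseline.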

[5] = ATG_M_19_CIS: Attagene CIS-FACTORIAL HepG2 Assay for M19 Transcription Factor (Internal Marker) (AID 2282939); conditions: HepG2 Attagene CIS-FACTORIAL M19 internal marker reporter; actives raise or lower the signal
In short: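 Internal marker readout, fitted in both directions against DMSO, from HepG2 cells carrying transfected cis-element reporter constructs; RT-PCR and capillary electrophoresis of reporter mRNA after 24 h exposure.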

[6] = ATG_ERE_CIS: Attagene CIS-FACTORIAL HepG2 Assay for Estrogen Response Element (ERE) (AID 2282940); conditions: HepG2 ERE cis-reporter, Attagene RNA transcript; actives raise or lower the signal
In short: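 After 24 h compound treatment, RNA from transfected HepG2 cells was reverse-transcribed, reporter cDNA PCR-amplified, FAM-labelled, HpaI-cut and resolved by capillary electrophoresis. ERE-driven cis reporter transcripts reflect endogenous factors; gain or loss scored against DMSO.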

[7] = ATG_Ets_CIS: Attagene CIS-FACTORIAL HepG2 Assay for human Erythroblast Transformation Specific (ETS) (AID 2282941); conditions: HepG2 ETS cis-reporter transcription, actives raise or lower the signal
In short: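 Cis-regulated reporter mRNA induction in HepG2 (transient transfection), 24 h exposure, RT-PCR plus capillary electrophoresis detection; DMSO serves as negative control and baseline.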

[8] = target: Hepatocyte nuclear factor 3-beta (Homo sapiens) (UniProt Q9Y261); test: ATG_FoxA2_CIS: Attagene CIS-FACTORIAL HepG2 Assay for human Forkhead box A2 (FOXA2) (AID 2282942); conditions: HepG2 cis-reporter transcription factor activity, 24 h; actives raise or lower the signal
In short: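 HepG2 cells transiently transfected with multiple cis-regulated reporter transcription units, dosed for 24 h. Reporter mRNA measured by RT-PCR, 6-FAM labelling, HpaI digestion and capillary electrophoresis; bidirectional fitting against DMSO baseline.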

[9] = ATG_FoxO_CIS: Attagene CIS-FACTORIAL HepG2 Assay for human Forkhead box O (FoxO) (AID 2282943); conditions: HepG2 Attagene cis-reporter, FoxO element, mRNA; actives raise or lower the signal
In short: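 HepG2, transient MRTU transfection (cis element, endogenous TFs). Dose 24 h. TriZol RNA → oligo(dT) RT → PCR → 6-FAM primer extension → HpaI cut → CE. Gain/loss vs DMSO.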

[10] = ATG_GATA_CIS: Attagene CIS-FACTORIAL HepG2 Assay for human GATA Binding Protein (AID 2282944); conditions: HepG2 GATA cis-element reporter, Attagene multiplex mRNA; actives raise or lower the signal
In short: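 Reporter transcripts from a GATA cis-regulated unit, among multiplexed reporters in transfected HepG2 cells, were measured by RT-PCR with capillary electrophoresis after 24 h dosing. Induction or loss scored relative to DMSO.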

[11] = ATG_GLI_CIS: Attagene CIS-FACTORIAL HepG2 Assay for human Zinc Finger Protein GLI1 (AID 2282945); conditions: HepG2, Attagene cis-factorial reporter mRNA, GLI element; actives raise or lower the signal
In short: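 Bidirectional curve fits relative to DMSO, using reporter mRNA levels from RT-PCR plus capillary electrophoresis. Cells were HepG2 transiently carrying cis-regulated reporter constructs, harvested 24 h after dosing.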

[12] = ATG_GRE_CIS: Attagene CIS-FACTORIAL HepG2 Assay for human Glucocorticoid Response Elements (GRE) (AID 2282947); conditions: HepG2 GRE cis-reporter, Attagene multiplex mRNA; actives raise or lower the signal
In short: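 Reporter transcripts read by RT-PCR with capillary electrophoresis fluorescence after a 24 h chemical exposure of HepG2 cells transiently transfected with multiple cis-element reporter units. Gain or loss fitted against DMSO.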

[13] = ATG_ISRE_CIS: Attagene CIS-FACTORIAL HepG2 Assay for human Interferon Regulatory Factor 1 (IRF1) binding to an Interferon-Stimulated Response Element (ISRE) (AID 2282948); conditions: HepG2 ISRE cis-reporter (Attagene), mRNA transcription readout; actives raise or lower the signal
In short: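 Multiplexed mRNA reporter readout in human liver HepG2 cells: cis-element-driven reporters transfected, compound added for 24 h, transcripts amplified, fluorescently labelled and sized by capillary electrophoresis; curve fitting bidirectional against DMSO.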

[14] = ATG_M_32_CIS: Attagene CIS-FACTORIAL HepG2 Assay for M32 Transcription Factor (Internal Marker) (AID 2282949); conditions: HepG2 Attagene cis-factorial M32 reporter, mRNA; actives raise or lower the signal;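 also: background control marker of the multiplexed CIS panel rather than a real target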
In short: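 HepG2 transfectants (cis-regulated reporter transcription units) dosed 24 h. Reporter mRNA by RT-PCR plus CE, analysed as gain or loss relative to DMSO.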

[15] = ATG_M_06_CIS: Attagene CIS-FACTORIAL HepG2 Assay for M06 Transcription Factor (Internal Marker) (AID 2282950); conditions: HepG2 Attagene CIS-FACTORIAL M06 internal marker reporter; actives raise or lower the signal
In short: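 Serves as a background control readout. Transfected HepG2 exposed to compounds for 24 h, then reporter transcripts quantified by fluorescent RT-PCR and capillary electrophoresis. Both directions fitted against DMSO baseline.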

[16] = target: Hypoxia-inducible factor 1-alpha (Homo sapiens) (UniProt Q16665); test: ATG_HIF1a_CIS: Attagene CIS-FACTORIAL HepG2 Assay for human Hypoxia Inducible Factor 1 (HIF1A) (AID 2282951); conditions: HepG2 Attagene cis-factorial HIF1a reporter transcription; actives raise or lower the signal
In short: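 HepG2 cells transiently transfected with multiplexed cis-promoter reporter units; reporter mRNA read 24 h after dosing by RT-PCR, 6-FAM primer-extension labelling, HpaI digestion and capillary electrophoresis. Bidirectional fit versus DMSO baseline.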

[17] = target: Hepatocyte nuclear factor 6 (Homo sapiens) (UniProt Q9UBC0); test: ATG_HNF6_CIS: Attagene CIS-FACTORIAL HepG2 Assay for human Hepatocyte Nuclear Factor 6 (HNF6) (AID 2282952); conditions: HepG2 Attagene cis-factorial HNF6 reporter transcription; actives raise or lower the signal
In short: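 First, HepG2 cells were transfected with the multiplexed cis reporter library and dosed with chemical for 24 h. Next, RNA was reverse-transcribed, PCR-amplified and fluorescently labelled. Finally, HpaI-digested fragments were read by capillary electrophoresis.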

[18] = target: Heat shock factor protein 1 (Homo sapiens) (UniProt Q00613); test: ATG_HSE_CIS: Attagene CIS-FACTORIAL HepG2 Assay for human Heat Shock Transcription Factor 1 (HSE) (AID 2282953); conditions: HepG2 HSE cis-reporter, Attagene RNA transcription; actives raise or lower the signal
In short: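 Endogenous transcription factor activity in transiently transfected HepG2, read as reporter mRNA by RT-PCR with fluorescent capillary electrophoresis after 24 h. Gain or loss of signal fitted versus DMSO baseline.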

[19] = ATG_MRE_CIS: Attagene CIS-FACTORIAL HepG2 Assay for human Metal Responsive Element (MRE) (AID 2282954); conditions: HepG2 MRE cis-reporter transcription, Attagene multiplex; actives raise or lower the signal
In short: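 Endogenous MRE-dependent transcription read as reporter mRNA in transiently transfected human HepG2 cells at 24 h. RNA reverse-transcribed, PCR-amplified, labelled and resolved by capillary electrophoresis; gain or loss relative to DMSO.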

[20] = target: Bile acid receptor (Homo sapiens) (UniProt Q96RI1); test: ATG_IR1_CIS: Attagene CIS-FACTORIAL HepG2 Assay for human Nuclear Receptor Subfamily 1 Group H Member 4 (NR1H4), IR1 submotif (AID 2282946); conditions: IR1 reporter transcription, actives raise or lower the signal
In short: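 HepG2 cells transiently transfected with multiplexed cis-element reporter units read endogenous transcription factor activity. After 24 h compound exposure, reporter mRNA was quantified by RT-PCR, fluorescent labelling, HpaI digestion and capillary electrophoresis; bidirectional fitting versus DMSO baseline.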

Measured: AC50

Chain of Hepatocyte nuclear factor 6 (Homo sapiens) (Q9UBC0 whole entry, looked up, the tested form may be a part): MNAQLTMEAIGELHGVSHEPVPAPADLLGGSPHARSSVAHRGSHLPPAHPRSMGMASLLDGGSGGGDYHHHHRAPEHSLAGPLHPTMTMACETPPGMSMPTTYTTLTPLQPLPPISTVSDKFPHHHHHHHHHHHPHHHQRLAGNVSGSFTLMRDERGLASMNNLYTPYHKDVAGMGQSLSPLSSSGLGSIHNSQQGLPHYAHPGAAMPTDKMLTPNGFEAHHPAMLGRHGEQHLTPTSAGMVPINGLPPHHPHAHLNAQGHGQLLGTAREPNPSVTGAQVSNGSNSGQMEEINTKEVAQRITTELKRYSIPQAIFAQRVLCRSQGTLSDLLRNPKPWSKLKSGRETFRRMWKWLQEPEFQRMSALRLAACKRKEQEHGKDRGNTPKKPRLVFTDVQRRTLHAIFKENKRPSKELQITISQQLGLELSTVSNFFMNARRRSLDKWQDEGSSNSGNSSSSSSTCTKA
Chain of Hypoxia-inducible factor 1-alpha (Homo sapiens) (Q16665 whole entry, looked up): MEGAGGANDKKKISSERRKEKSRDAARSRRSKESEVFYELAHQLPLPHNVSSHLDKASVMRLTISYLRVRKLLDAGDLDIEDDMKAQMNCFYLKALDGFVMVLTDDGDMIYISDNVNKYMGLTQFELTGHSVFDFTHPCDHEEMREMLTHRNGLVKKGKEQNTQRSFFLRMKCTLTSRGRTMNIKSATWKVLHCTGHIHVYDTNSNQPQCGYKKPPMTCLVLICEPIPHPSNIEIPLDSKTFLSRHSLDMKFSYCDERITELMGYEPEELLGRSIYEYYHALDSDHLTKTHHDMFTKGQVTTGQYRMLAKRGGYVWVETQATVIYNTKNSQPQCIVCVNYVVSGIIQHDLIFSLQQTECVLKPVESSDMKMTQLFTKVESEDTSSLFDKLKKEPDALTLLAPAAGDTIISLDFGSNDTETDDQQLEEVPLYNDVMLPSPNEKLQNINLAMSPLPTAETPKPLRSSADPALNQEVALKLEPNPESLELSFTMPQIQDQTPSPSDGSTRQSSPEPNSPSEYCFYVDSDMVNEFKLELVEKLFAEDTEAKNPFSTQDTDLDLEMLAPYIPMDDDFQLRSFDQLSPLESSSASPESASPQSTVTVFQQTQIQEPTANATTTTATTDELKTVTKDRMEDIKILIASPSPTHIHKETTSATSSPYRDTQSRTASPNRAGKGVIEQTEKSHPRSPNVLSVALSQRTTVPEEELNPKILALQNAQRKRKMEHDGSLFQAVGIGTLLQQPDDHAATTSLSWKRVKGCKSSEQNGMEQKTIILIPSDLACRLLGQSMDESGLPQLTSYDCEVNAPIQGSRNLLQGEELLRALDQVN
Chain of Heat shock factor protein 1 (Homo sapiens) (Q00613 whole entry, looked up): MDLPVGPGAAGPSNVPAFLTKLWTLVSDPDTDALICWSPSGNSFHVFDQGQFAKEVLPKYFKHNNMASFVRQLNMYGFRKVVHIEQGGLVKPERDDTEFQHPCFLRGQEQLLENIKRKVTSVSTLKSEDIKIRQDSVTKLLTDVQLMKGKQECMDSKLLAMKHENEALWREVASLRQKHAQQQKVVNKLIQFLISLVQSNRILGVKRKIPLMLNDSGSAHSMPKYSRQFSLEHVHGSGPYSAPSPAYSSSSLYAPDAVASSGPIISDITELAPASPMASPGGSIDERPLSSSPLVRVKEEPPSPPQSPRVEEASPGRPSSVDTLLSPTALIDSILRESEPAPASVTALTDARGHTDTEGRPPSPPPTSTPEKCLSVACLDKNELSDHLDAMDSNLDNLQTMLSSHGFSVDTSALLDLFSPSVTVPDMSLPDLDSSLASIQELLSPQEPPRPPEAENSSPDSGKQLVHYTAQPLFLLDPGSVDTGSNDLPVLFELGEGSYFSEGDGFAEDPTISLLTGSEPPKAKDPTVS
Chain of Transcription factor E2F1 (Homo sapiens) (Q01094 whole entry, looked up): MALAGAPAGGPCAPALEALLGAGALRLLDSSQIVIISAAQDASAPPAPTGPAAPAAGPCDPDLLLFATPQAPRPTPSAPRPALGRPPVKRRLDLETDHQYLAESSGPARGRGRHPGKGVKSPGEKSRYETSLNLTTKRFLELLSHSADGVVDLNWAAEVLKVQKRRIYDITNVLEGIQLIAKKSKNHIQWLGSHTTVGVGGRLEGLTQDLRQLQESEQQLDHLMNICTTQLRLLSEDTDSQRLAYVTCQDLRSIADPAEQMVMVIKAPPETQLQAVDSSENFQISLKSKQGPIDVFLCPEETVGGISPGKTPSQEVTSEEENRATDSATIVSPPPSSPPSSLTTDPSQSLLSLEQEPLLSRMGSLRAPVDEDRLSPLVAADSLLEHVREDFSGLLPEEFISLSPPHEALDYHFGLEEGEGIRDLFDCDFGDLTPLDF
Chain of Hepatocyte nuclear factor 3-beta (Homo sapiens) (Q9Y261 whole entry, looked up): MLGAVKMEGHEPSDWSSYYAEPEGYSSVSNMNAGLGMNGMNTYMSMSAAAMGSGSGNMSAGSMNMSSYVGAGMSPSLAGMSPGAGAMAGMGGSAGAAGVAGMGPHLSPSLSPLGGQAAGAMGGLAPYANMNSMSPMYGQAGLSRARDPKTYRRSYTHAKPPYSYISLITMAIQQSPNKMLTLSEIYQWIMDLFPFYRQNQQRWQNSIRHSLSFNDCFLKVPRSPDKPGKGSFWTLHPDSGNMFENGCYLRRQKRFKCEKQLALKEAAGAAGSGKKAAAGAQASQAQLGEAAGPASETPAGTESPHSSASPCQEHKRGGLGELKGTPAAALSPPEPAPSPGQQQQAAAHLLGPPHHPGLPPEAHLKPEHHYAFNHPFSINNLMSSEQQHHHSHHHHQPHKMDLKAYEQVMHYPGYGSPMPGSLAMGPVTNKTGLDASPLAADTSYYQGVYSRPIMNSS
Chain of Bile acid receptor (Homo sapiens) (Q96RI1 whole entry, looked up): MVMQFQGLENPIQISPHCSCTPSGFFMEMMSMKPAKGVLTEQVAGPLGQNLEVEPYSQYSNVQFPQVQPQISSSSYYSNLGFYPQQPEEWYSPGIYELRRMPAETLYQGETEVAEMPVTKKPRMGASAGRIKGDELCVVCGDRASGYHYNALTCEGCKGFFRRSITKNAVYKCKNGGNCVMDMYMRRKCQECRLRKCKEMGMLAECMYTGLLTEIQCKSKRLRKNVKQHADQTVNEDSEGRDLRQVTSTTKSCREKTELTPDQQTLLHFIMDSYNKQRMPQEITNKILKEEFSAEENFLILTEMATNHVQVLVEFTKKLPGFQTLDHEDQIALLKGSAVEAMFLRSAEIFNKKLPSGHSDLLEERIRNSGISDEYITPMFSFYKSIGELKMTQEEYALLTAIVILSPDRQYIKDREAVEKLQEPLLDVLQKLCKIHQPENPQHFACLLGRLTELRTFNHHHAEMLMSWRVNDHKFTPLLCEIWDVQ

Cc1cnc(C2=NC(C)(C(C)C)C(=O)N2)c(C(=O)O)c1 (centres undefined)
not listed: [20]
inactive: all other assays above

COC(=O)N(C(=O)N1CO[C@@]2(C(=O)OC)Cc3cc(Cl)ccc3C2=N1)c1ccc(OC(F)(F)F)cc1
active: [19] 2.11 µM
not listed: [5] | [10] | [20]
inactive: all other assays above

CN/C(=N\[N+](=O)[O-])NCc1cnc(Cl)s1
not listed: [3] | [5] | [10] | [12] | [20]
inactive: all other assays above

CCNC(=O)NC(=O)C(C#N)=NOC
active: [6] 50 µM
not listed: [3] | [5]
inactive: all other assays above
